High-throughput results: PubChem, National Center for Advancing Translational Sciences (NCATS)
Shown are actives, neighbours in structure and some others; about 22% of the full set was active somewhere.
LmPK inhibitor = inhibitors of Leishmania mexicana pyruvate kinase | actives 0.37% (n = 290,000) | purified LmPK, Kinase-Glo ATP luminescence, 1 h | AID 1721 | Potency, µM (top dose mostly 57.5 µM), for the others: at the top dose activity change, negative = inhibition, most hits filed as inhibitors; further: potency means the concentration at half of the fitted maximal effect; on the % scale 0 is the no-effect control and ±100 the full control effect
Target sequence (Q27686 whole entry, looked up): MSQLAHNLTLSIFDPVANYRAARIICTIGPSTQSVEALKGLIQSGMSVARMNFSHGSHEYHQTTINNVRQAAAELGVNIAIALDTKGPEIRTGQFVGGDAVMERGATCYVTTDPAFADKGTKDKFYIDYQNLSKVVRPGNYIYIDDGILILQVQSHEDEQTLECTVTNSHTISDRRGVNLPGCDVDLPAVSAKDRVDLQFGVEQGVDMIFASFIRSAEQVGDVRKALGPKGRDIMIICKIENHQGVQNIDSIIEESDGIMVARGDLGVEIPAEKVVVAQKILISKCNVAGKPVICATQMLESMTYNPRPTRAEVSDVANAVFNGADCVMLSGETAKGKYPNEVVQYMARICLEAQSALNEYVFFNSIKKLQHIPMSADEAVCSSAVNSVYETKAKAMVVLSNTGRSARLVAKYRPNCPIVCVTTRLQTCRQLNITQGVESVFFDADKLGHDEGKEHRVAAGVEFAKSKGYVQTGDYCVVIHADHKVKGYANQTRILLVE
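Purified LmPK (0.1 nM) with 0.5 mM PEP and 0.1 mM ADP in imidazole buffer pH 7.2 with MgCl2/KCl, 1 h at room temperature. ATP formed was read by luciferase luminescence and normalized to no-enzyme and uninhibited controls.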
Pf growth 96h = P. falciparum growth inhibition at 96 hour, primary screen for plastid delayed-death inhibitors. P. falciparum luciferase reporter growth, 96 h. Potency, µM (doses to about 28.7 µM), inactives show top-dose activity change, negative = inhibition, usual class: inhibitors. actives 6.9% (n = 320,000). AID 504834; further: potency means the concentration at half of the fitted maximal effect; on the % scale 0 is the no-effect control and ±100 the full control effect
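Luminescence readout: decreased luciferase signal marks inhibited growth of reporter-expressing P. falciparum in infected red cells (2% hematocrit, 0.05% parasitemia final), exposed to compound two generations (96 h, 37 C, 5% CO2).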
Pf growth 48h = P. falciparum growth inhibition at 48 hours (one generation) | P. falciparum luciferase growth in erythrocytes, 48 h | Potency, µM (highest dose often 28.7 µM), for inactives: top-dose activity change, negative = inhibition, usual class: inhibitors | actives 5.9% (n = 310,000); further: potency means the concentration at half of the fitted maximal effect; on the % scale 0 is the no-effect control and ±100 the full control effect
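Cell-based growth assay: transgenic P. falciparum expressing firefly luciferase, cultured in red cells within RPMI 1640 containing 0.5% w/v Albumax, 24 mM bicarbonate and gentamycin. A drop in luciferase activity indicates inhibition.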
Shiga toxin inh = Shiga toxin inhibition | Vero cells, Shiga toxin protein synthesis inhibition reporter | inhibition, % at 38.7 µM | actives 9.2% (n = 290,000); in the data active means inhibition mostly above about 28%, no sharp cut-off; inactive means mostly below about 43%; further: 0% is about no effect
Cycloheximide cs = counter-screen hit for Shiga toxin inhibitors, cycloheximide | AID 2314 | actives 12% (n = 300,000) | max response, % | cell reporter, cycloheximide protein synthesis inhibition counterscreen; in the data active means max response mostly above about 13%, no sharp cut-off; inactive means mostly below about 14%; further: read at 38.3 µM for the half of the compounds with a filed dose; 0% is about no effect
Starred values were filed as active, the others as inactive; ? = inconclusive; · = no result shown; + = active, no number; [ ] = dose if it differs, or a comment. Unless noted, the call rests on the fitted dose curve; in most records, active means well fitted inhibition curve with a large enough effect; inconclusive means small, poorly fitted or top-dose-only effect, or another doubt; inactive means no such curve, though single readings can be large or run the other way.

SMILES | LmPK inhibitor | Pf growth 96h | Pf growth 48h | Shiga toxin inh | Cycloheximide cs
CN(CC(=O)Nc1c(Cl)cccc1Cl)C(=O)C1CSC2(C)CCC(=O)N12 (centres undefined) | · | -17% | 2% | · | ·
Clc1ccccc1OCc1nn[nH]n1 | 5% | -15% | 23% | 5 | 0
Cc1ccc(Nc2nc(N)c([N+](=O)[O-])c(NCCO)n2)cc1C | -3% | -23% | 10% | 62 | 27*
CCN(CC)C(=O)c1cc2c(=O)c3cc(F)ccc3oc2nc1C | -1% | 23% | 51% | 64* | 39*
CCOC(=O)C1(Cc2ccccc2C)CCCN(C(=O)c2ccoc2)C1 (centres undefined) | -4% | ? | ? | 71* | 44*
CCOC(=O)C1CCN(S(=O)(=O)c2ccc3c(c2)NC(=O)C(C)S3)CC1 (centres undefined) | 3% | 67% | ? | -10 | -3
N#C/C(=N\Nc1ccc(S(=O)(=O)N2CCOCC2)cc1)C(N)=S | -5% | ? | 15µM* | 1 | -1
O=C1c2ccsc2SCCN1Cc1cccc(F)c1 | 5% | 31% | · | -5 | -4
C=CC[n+]1ccc2ccccc2c1C | -1% | -22% | ? | -14 | 12
O=[N+]([O-])c1ccc(NCc2ccccc2N2CCC(CO)CC2)nc1 | 1% | -12% | 0%[0.00184 µM] | -14 | 2
COC(=O)C1=C(C)NC(C)=C(C(=O)OC)C1C(=O)OCc1nnc(-c2ccccc2Cl)o1 | · | ? | -24% | · | ·
O=C(c1ccco1)N1CCN(CCOCCOc2cccc3ccccc23)CC1 | 4% | 12µM* | · | -7 | -6
CCCN1CCC(Oc2cccc(C(=O)NCCc3ccccc3)c2)CC1 | -10% | 0% | ? | 72* | 56*
CCN(C(=O)COC(=O)c1ccc2ccccc2n1)c1c(N)n(Cc2ccccc2)c(=O)[nH]c1=O | · | 7% | 34% | · | ·
COCC(C)n1c(C)cc(C(=O)COC(=O)c2n[nH]c3ccccc23)c1C (centres undefined) | -1% | · | 27% | 129* | 56*
COC(=O)[C@@]1(Cc2ccc(OC)cc2)[C@H]2c3cc(C(=O)N(C)C)n(CCSCCO)c3C[C@H]2CN1C(=O)c1ccccc1 | 4% | 5.2µM* | 2.3µM* | -7 | -6
COc1ccc(C(=O)/C=C/Sc2nc3ccccc3o2)cc1 | -5% | -27% | ? | 135* | 51*
COc1ccc2nc(SC(C(=O)c3ccccc3)c3ccccc3)nc(C)c2c1 (centres undefined) | 1% | 13µM* | ? | -5 | 1
COc1ccccc1C(=O)Nc1sc2c(c1C(N)=O)CCCC2 | 5% | ? | 5% | 44 | 12
CC(C)(C)C(=O)Nc1cccc(-c2nc3ccccc3[nH]2)c1 | -1% | · | -1% | -6 | 4
Cc1cc(C)c(S(=O)(=O)N2CCCCC2CCNC(=O)C(=O)NC2CC2)c(C)c1 (centres undefined) | · | ? | 9.3µM* | · | ·
CCCCOC(=O)c1ccc(NC(=O)c2ocnc2C)cc1 | -14% | 74% | 32% | 11 | 1
O=C1CN(c2ccccc2)C(=S)N1C(=O)c1ccccc1 | -4% | -8% | 183% | 47* | 46*
COc1ccc(OC)c(/C=N/N=C(\N)c2nonc2N)c1 | 0% | -4% | 40% | 59* | 38*
CCOC(=O)N1CCc2c(sc(N)c2C#N)C1 | 0% | 7% | 25% | 3 | 1
SMILES | LmPK inhibitor | Pf growth 96h | Pf growth 48h | Shiga toxin inh | Cycloheximide cs
CC(C)CN(C(=O)COC(=O)CSc1ccccc1)c1c(N)n(Cc2ccccc2)c(=O)[nH]c1=O | · | 34% | -10% | · | ·
CCO[C@@H]1OC(C(=O)N2CCN(Cc3ccccc3)CC2)=C[C@H](c2ccccc2)[C@H]1CCCO | -8% | ? | ? | -18 | 1
Nn1c(-c2ccccc2Cl)nnc1-c1ccccc1Cl | -5% | 49% | 72% | + | 32*
Cc1ccc(/C(N)=N/OC(=O)c2ccc(C)cc2Cl)cc1 | -8% | 2% | -58% | 26* | 80*
O=C(NCC1CCCO1)Nc1ccccc1 (centres undefined) | -3% | 43% | · | -1 | -1
COc1ccccc1N1CCN(C2CCN(S(=O)(=O)c3ccc(NC(C)=O)cc3)CC2)CC1 | -10% | -11% | 6% | -6 | -1
O=C(N=C1SC2CS(=O)(=O)CC2N1Cc1ccc(F)cc1)C1CCCO1 (centres undefined) | 0% | 55% | 20% | 18 | -2
Cc1cccc(Cn2c(O)c(N=NC(=S)Nc3ccccc3F)c3ccccc32)c1 | 5% | 0% | ? | -3 | -3
COC(=O)C1=C(CS(=O)(=O)c2ccc(OC)c(OC)c2)NC(=O)NC1c1ccc(O)c(OC)c1 (centres undefined) | 3% | 32% | 32% | -2 | -2
CCOc1ccc(-c2onc(C(F)(F)F)c2-c2cscn2)c(O)c1 | 2% | · | 4.7µM* | -11 | 8
O=C(Nc1cccc(Cl)c1)N1CCN2C(=O)c3ccccc3C12c1ccccc1 (centres undefined) | 16% | 10µM* | 17µM* | -7 | -1
CC(C)(C)C1=CC(O)(c2ccccc2)C=C(C(C)(C)C)C1=O | 7% | ? | 10µM* | -5 | -2
OC[C@H](S)CS | · | 0.6µM* | 1.5µM* | · | ·
CCOc1ccc2nc(NC(=O)CSc3nnnn3C3CCCCC3)sc2c1 | -5% | 4.1µM* | 39% | 50* | 30*
Cc1nc(C(=O)N/N=C/c2[nH]ncc2Br)cs1 | -1% | 1.5µM* | 1.7µM* | 45 | 35*
Cc1cc(C(=O)N/N=C/c2ccccn2)n[nH]1 | -1% | 45% | 32% | 38 | 18*
O=S(=O)(Cc1cccc(C(F)(F)F)c1)c1ncn[nH]1 | 1% | 4% | 1% | -4 | 6
Nc1ccc(-c2cn3cccnc3n2)cc1 | -1% | 62% | 73% | 76 | 17*
CCc1ccc(N(CC(=O)Nc2ccccc2C(=O)N2CCOCC2)S(C)(=O)=O)cc1 | -1% | 15% | -8% | 18 | 1
Cc1[nH][nH]c(=O)c1C=NCc1ccc(Cl)cc1 | -3% | -15% | -20% | 1 | -5
Cc1cc(-c2ccccc2)nc(N(C)NC(=O)c2cccc(C(F)(F)F)c2)c1S(C)(=O)=O | 6% | 3.7µM* | · | 8 | -2
CCc1ccc(-c2cc(C(=O)Nn3cnnc3)c3ccccc3n2)cc1 | ? | ? | · | -22 | -3
O=C(NCc1ccc(Cl)cc1)C1CCCCN1S(=O)(=O)c1ccccc1 (centres undefined) | -3% | -5% | -7% | 17 | 1
CC1CCC(NC(=O)CN2C(=O)NC(C)(C)C2=O)CC1 (centres undefined) | · | 5% | 18% | · | ·
Cc1ccccc1NC(=O)c1cccnc1 | -4% | 25% | 27% | -1 | -3
Cc1nc(-c2ccc(Cl)cc2)sc1C1(C)CC(c2cccc(Cl)c2)=NO1 (centres undefined) | 3% | 88% | 52% | 32* | 17*
Cc1ccc(NC(=O)CSc2nnc(CNC(=O)c3ccco3)n2C)cc1C | · | 13µM* | -8% | · | ·
